Outcome and AC50 data for 40 molecules are collected here from PubChem BioAssay (EPA / NIEHS).

Activity calls are given as the source filed them. How the source made its calls: active means hit-call score of the fitted dose curve at least 0.9, where 1 is the maximum; inactive means score below 0.9.

For the test, the target named is Hypoxia-inducible factor 1-alpha (Homo sapiens) (UniProt Q16665). Briefly: ATG_HIF1a_CIS: Attagene CIS-FACTORIAL HepG2 Assay for human Hypoxia Inducible Factor 1 (HIF1A) (AID 2282951). The settings on record: HepG2 Attagene cis-factorial HIF1a reporter transcription; actives raise or lower the signal. How it is done: ATG_CIS is a cell-based, multiplexed-readout assay that uses HepG2, a human liver cell line, with measurements taken at 24 hours after chemical dosing in a 24-well plate.ATG_HIF1a_CIS is one of 52 assay component(s) measured or calculated from the ATG_CIS assay. It is designed to make measurements of mRNA induction, a form of inducible reporter, as detected with fluorescence intensity signals by Reverse transcription polymerase chain reaction (RT-PCR) and Capillary electrophoresis technology.Data from the assay component ATG_HIF1a_CIS was analyzed into 1 assay endpoint. This assay endpoint, ATG_HIF1a_CIS, was analyzed with bidirectional fitting relative to DMSO as the negative control and baseline of activity. Using a type of inducible reporter, measures of mRNA for gain or loss-of-signal activity can be used to understand the reporter gene at the transcription factor-level as they relate to the gene HIF1A. Furthermore, this assay endpoint can be referred to as a primary readout, because this assay has produced multiple assay endpoints where this one serves a reporter gene function. To generalize the intended target to other relatable targets, this assay endpoint is annotated to the dna binding intended target family, where the subfamily is basic helix-loop-helix protein.
Sequence of Hypoxia-inducible factor 1-alpha (Homo sapiens) (Q16665 whole entry, looked up): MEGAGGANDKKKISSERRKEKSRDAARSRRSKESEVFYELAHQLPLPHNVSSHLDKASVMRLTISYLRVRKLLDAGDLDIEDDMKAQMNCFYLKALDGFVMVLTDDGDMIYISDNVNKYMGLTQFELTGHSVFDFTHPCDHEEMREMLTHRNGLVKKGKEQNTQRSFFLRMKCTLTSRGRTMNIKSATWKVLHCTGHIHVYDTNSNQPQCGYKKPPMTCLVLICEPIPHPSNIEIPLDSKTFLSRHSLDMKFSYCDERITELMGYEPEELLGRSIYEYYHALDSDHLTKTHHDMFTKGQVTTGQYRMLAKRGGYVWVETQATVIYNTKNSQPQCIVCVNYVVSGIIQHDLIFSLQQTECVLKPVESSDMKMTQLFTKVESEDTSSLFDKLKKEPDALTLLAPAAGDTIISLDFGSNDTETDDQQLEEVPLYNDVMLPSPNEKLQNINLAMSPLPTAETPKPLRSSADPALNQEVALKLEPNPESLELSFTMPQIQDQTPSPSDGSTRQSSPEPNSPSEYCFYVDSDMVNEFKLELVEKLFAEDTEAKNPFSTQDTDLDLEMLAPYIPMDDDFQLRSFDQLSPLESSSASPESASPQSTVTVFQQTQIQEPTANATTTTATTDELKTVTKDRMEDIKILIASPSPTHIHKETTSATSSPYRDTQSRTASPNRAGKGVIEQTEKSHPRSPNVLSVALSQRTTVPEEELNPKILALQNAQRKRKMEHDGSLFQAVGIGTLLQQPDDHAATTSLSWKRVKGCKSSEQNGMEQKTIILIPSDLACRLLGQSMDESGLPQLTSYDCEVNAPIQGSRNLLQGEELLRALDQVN
Human liver HepG2 cells are transiently transfected with multiple reporter transcription units (MRTUs) in 6-well plates using FuGene 6 reagent (Roche; 3 ml FuGene/1 mg DNA). The MRTU constructs are regulated by a cis-regulating element (promoter). […] A major difference between the CIS and TRANS system is that in CIS activities of endogenous TFs are measured, whereas the TRANS assay evaluates changes in activities of exogenous, chimeric NR-Gal4 proteins. […] At the end of 24 hour incubation, total RNA was isolated using TriZol reagent (Invitrogen). The isolated RNA is then reverse-transcribed using oligo(dT) primer and Mo-MLV reverse transcriptase (Invitrogen) with DNAse I (Ambion) treatment for 30 min. The one-tenth of the produced cDNA was amplified by PCR using Taq DNA polymerase (Invitrogen) and two reporter sequence-specific primers. The PCR products were fluorescently labeled by primer extension with 6-arboxyfluorescein (6-FAM) 5'-labeled reporter sequence-specific primer (2 min at 95 C, 20 s at 68 C and 10 min at 72 C) and these products were digested with 5U of HpaI (New England Biolabs) for 2h at 37 C. The fragments were purified using Qiaquick PCR columns (Qiagen), analyzed on an ABI 3130xL genetic analyzer (Applied Biosystems) with peak positions identified by using a set of X-rhodamine (ROX)-labeled MapMarker1000 molecular weight standards (BioVentures). The raw capillary electrophoresis data was processed using Attagraph software (Attagene).
Turning to `CCOP(=O)(OCC)Oc1cc(C)nc(C(C)C)n1`, the result was inactive.

Consider `CCOC(=O)COc1cc(-c2nn(C)c(OC(F)F)c2Cl)c(F)cc1Cl`, for which the outcome was inactive.

On to `CCC(=NOC/C=C/Cl)C1=C(O)CC(C2CCOCC2)CC1=O` (stereo not given), for which the molecule was called inactive.

For `CCOP(=O)(SC(C)CC)N1CCSC1=O` (stereo not given), the call was inactive.

For `CC(C1CC1)C(O)(Cn1cncn1)c1ccc(Cl)cc1` (stereo not given), the result was inactive.

For the molecule `COc1ccc(C(=CC(=O)N2CCOCC2)c2ccc(Cl)cc2)cc1OC`, the AC50 is 25.5 µM (active).

As for `CCCCOC(=O)[C@@H](C)Oc1ccc(Oc2ccc(C#N)cc2F)cc1`, the call was inactive.

For the molecule `Cc1nn(-c2cc(NS(C)(=O)=O)c(Cl)cc2Cl)c(=O)n1C(F)F`, the result was inactive.

With `CCOP(=S)(Oc1cnc(C(C)(C)C)nc1)OC(C)C` (stereo not given), the call was inactive.

With `CON=C(C(=O)OC)c1ccccc1CON=C(C)c1cccc(C(F)(F)F)c1`, the molecule was classed as inactive.

As to `CCCSP(=O)(OCC)SCCC`, the outcome was inactive.

Take `CNC(=O)Oc1cccc2c1OC(C)(C)O2`: the molecule was classed as inactive.

On to `CSc1nc(NC(C)C)nc(NC(C)C)n1`, for which the result was inactive.

On to `CCCCOC(=O)c1ccccc1C(=O)O`, for which the molecule was called inactive.

`CSC1=N[C@@](C)(c2ccccc2)C(=O)N1Nc1ccccc1`: the molecule was called inactive.

Consider `CNC(=O)ON=C(SC)C(=O)N(C)C`, for which the molecule was called inactive.

On to `CC[C@H](C)[C@H]1O[C@]2(C=C[C@@H]1C)C[C@@H]1C[C@@H](C/C=C(\C)[C@@H](O[C@H]3C[C@H](OC)[C@@H](O[C@H]4C[C@H](OC)[C@@H](NC)[C@H](C)O4)[C@H](C)O3)[C@@H](C)/C=C/C=C3\CO[C@@H]4[C@H](O)C(C)=C[C@@H](C(=O)O1)[C@]34O)O2`, for which the call was inactive.

For `CCc1cccc(C)c1N(C(=O)CCl)C(C)COC` (stereo not given), the outcome was inactive.

Consider `CN1COCN(Cc2cnc(Cl)s2)C1=N[N+](=O)[O-]`, for which the molecule was classed as inactive.

Consider `CCOC(=O)CC(SP(=O)(OC)OC)C(=O)OCC` (stereo not given), for which the outcome was inactive.

`CCOP(=S)(OCC)Oc1ccc2c(C)c(Cl)c(=O)oc2c1`: the call was inactive.

With `CC(Oc1cccc(Cl)c1)C(=O)O` (stereo not given), the molecule was called inactive.

As for `Cc1cc(C2CC2)nc(Nc2ccccc2)n1`, the AC50 was 50 µM (active).

`CNC(=O)ON=C(C)SC`: the outcome was inactive.

On to `COP(=O)(NC(C)=O)SC` (stereo not given), for which the molecule was called inactive.

On to `Nc1nc(N)nc(NC2CC2)n1`, for which the molecule was called inactive.

Take `CCc1cnc(C2=NC(C)(C(C)C)C(=O)N2)c(C(=O)O)c1` (stereo not given): the molecule was called inactive.

With `C[Si](Cn1cncn1)(c1ccc(F)cc1)c1ccc(F)cc1`, the AC50 was 50 µM (active).

Regarding `CC(C)[C@H](C(=O)O[C@H](C#N)c1cccc(Oc2ccccc2)c1)c1ccc(Cl)cc1`, the outcome was inactive.

As to `C=C(C)[C@H]1Cc2c(ccc3c2O[C@@H]2COc4cc(OC)c(OC)cc4[C@@H]2C3=O)O1`, the AC50 was 0.0274 µM (active).

As for `CCOP(=S)(OCC)Oc1cc(C)nc(C(C)C)n1`, the result was inactive.

As for `CCCSP(=O)(OCC)Oc1ccc(Br)cc1Cl` (stereo not given), the outcome was inactive.

For `CCOP(=S)(OCC)SCCSCC`, the molecule was called inactive.

Consider `C[N+]1(C)CCCCC1`, for which the outcome was inactive.

With `C#CCC1=C(C)C(OC(=O)C2C(C=C(C)C)C2(C)C)CC1=O` (stereo not given), the AC50 is 50 µM (active).

With `CN(C)NC(=O)CCC(=O)O`, the call was inactive.

With `CCOP(=S)(OCC)Oc1ccc([N+](=O)[O-])cc1`, the result was inactive.

For the molecule `CNc1cnn(-c2cccc(C(F)(F)F)c2)c(=O)c1Cl`, the molecule was classed as inactive.

Turning to `Cc1ccn2nc(S(=O)(=O)Nc3c(F)cccc3F)nc2n1`, the molecule was called inactive.

Consider `FC(F)C(F)(F)OCC(Cn1cncn1)c1ccc(Cl)cc1Cl` (stereo not given), for which the AC50 was 75.4 µM (active).

By AC50 is commonly meant the concentration giving half of the maximal activity seen.
